# Assay outcomes deposited in PubChem BioAssay by several laboratories.
# FadD28 FP inh – M. tuberculosis FadD28 bisubstrate binding inhibition. FadD28 bisubstrate probe binding, fluorescence polarization. inhibition, % at 12.5 µM. actives 0.22% (n = 360,000); in the data active = inhibition above about 8.5%, passing the limit was not always enough
# UGM FP inh – Mtb UDP-galactopyranose mutase inhibition. P9WIQ1. purified UGM, fluorescence polarization probe displacement. inhibition, % at 10 µM. actives 0.06% (n = 320,000); in the data active = inhibition above about 10%, passing the limit was not always enough
# Mtb BioA inh – inhibitors of Mycobacterium tuberculosis BioA enzyme. purified M. tuberculosis BioA enzyme, plate reader. inhibition, % at 9.99 µM. actives 0.096% (n = 360,000). AID 602481; in the data active = inhibition above about 40%
# RecA splice inh – Mtb RecA intein splicing inhibition. P9WHJ3. cell-free RecA intein splicing, fluorescence. inhibition, % (no concentration beside the values). actives 0.75% (n = 290,000). AID 2221; in the data active = inhibition above about 30%
# TcdB GH inh – inhibitors of Clostridioides difficile toxin B glycohydrolase. P18177. TcdB glycohydrolase enzymatic assay, plate reader. inhibition, % at 9.99 µM. actives 0.24% (n = 350,000). AID 652162; in the data active = inhibition above about 10%
# Rv3671c inh – inhibitors of M. tuberculosis serine protease Rv3671c; P9WHR9; actives 0.048% (n = 320,000); inhibition, % at 5.96 µM; in the data active = inhibition above about 38%;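 note: extracellular domain of Rv3671c used as enzyme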
# Target sequence (P9WHR9 whole entry, looked up, the tested form may be a part): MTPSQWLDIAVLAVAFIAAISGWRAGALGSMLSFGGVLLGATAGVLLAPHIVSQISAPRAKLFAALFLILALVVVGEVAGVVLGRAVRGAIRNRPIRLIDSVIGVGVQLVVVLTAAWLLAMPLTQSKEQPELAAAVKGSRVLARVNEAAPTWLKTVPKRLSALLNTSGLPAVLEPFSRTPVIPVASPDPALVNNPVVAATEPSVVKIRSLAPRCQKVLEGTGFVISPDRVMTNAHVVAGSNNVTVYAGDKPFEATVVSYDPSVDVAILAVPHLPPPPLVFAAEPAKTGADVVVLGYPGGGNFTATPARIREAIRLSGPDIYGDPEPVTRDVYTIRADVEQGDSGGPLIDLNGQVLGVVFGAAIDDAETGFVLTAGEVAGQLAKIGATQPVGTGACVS
# A number is an active result; – = inactive; · = not tested or not shown. The list is not random: actives were taken first. Their share in the collection is about 0.9%.
SMILES,FadD28 FP inh,UGM FP inh,Mtb BioA inh,RecA splice inh,TcdB GH inh,Rv3671c inh
C[C@@H]1CN([C@H](C)CO)C(=O)c2cccc(NS(=O)(=O)c3cccs3)c2O[C@@H]1CN(C)C(=O)NC1CCCCC1,·,·,–,·,–,·
O=C(C[C@H]1CC[C@@H]2[C@H](COC[C@H](O)CN2Cc2cc(F)ccc2F)O1)NCc1ccc(F)cc1,·,·,–,·,–,·
O=C(Cc1ccc(Cl)cc1)Nc1cccc(S(=O)(=O)N2CCCCC2)c1,–,–,–,·,–,–
Cc1cc(C(=O)NNc2ccc(C)c(C)c2)no1,–,–,·,–,60.7,–
CC(Sc1nc(N)cc(=O)[nH]1)C(=O)NCC(=O)Nc1ccc(F)c(F)c1F (stereo not given),–,–,–,·,11,–
CC(C)=C1C2CCC1C(C(=O)Nc1sc(C)c(-c3ccc(C(C)C)cc3)c1C(N)=O)C2C(=O)O (stereo not given),–,–,–,–,–,–
CCN(CC)C(=O)c1ccc2c(c1)C1C=CCC1C(C(=O)O)N2 (stereo not given),12.3,–,–,–,–,·
O=C(Oc1cccc(C(=S)N2CCOCC2)c1)c1ccc([N+](=O)[O-])cc1[N+](=O)[O-],–,–,·,–,–,–
CCOc1ccccc1NC(=O)CCNS(=O)(=O)c1cccc2nonc12,–,–,–,–,14,–
Cc1ccc(NNC(=O)c2ccno2)cc1C,–,–,·,–,88.2,–
COc1cc(/C=N/n2c(-c3cc(C)[nH]n3)n[nH]c2=S)ccc1O,–,–,·,–,19.3,–
C[C@@H]1CN([C@H](C)CO)C(=O)c2cc(-c3ccc(F)cc3)cnc2O[C@H]1CN(C)C(=O)C1CCC1,·,·,–,·,–,·
CCN(CC)c1ccc(/C=C2/C(=O)c3ccc(C(=O)O)cc3C2=O)cc1,18,–,·,·,–,–
O=C1/C(=C/Nc2cccc([N+](=O)[O-])c2)CCc2ccccc21,–,–,–,59.6,·,–
CC(=O)c1ccc2c(c1)C1C=CCC1C(c1ccc(S(=O)(=O)N3CCOCC3)cc1)N2 (stereo not given),–,–,·,·,·,–
CCc1ccc(NC2=CC(=O)C(=O)c3ccccc32)cc1,–,·,·,·,–,·
O=c1onc(-c2ccccc2)n1Cc1ccc([N+](=O)[O-])cc1,–,·,–,·,10,·
COc1cc(N)c(C(=O)c2nccc3cc(OC)c(OC)cc23)cc1OC,–,–,–,–,–,–
CC(C)C12NC(=O)NC(=O)N1CCS2 (stereo not given),–,·,·,·,10,·
C[C@H]1CN([C@@H](C)CO)C(=O)c2cc(NS(=O)(=O)c3ccc(F)cc3)ccc2O[C@H]1CN(C)C(=O)Nc1cccc2ccccc12,·,·,–,·,–,·
O=C(O)c1cc(N=Nc2c(O)ccc3ccccc23)cc(C(=O)O)c1,13.1,·,·,·,–,·
CCS(=O)(=O)N1CCC2(CC1)CN(Cc1ccc3c(c1)OCO3)[C@@H](CO)c1c2c2ccc(OC)cc2n1C,·,·,·,·,–,·
COc1ccc(O)c(/C=N/NC(=S)Nc2cccc(S(=O)(=O)N(C)C)c2)c1,17.6,–,–,–,·,–
CCC(=O)N1N=C(c2cccs2)CC1c1ccc(C)cc1 (stereo not given),–,–,–,–,–,–
CCC(C)NC(=O)c1c(N)n(Cc2ccc3c(c2)OCO3)c2nc3ccccc3nc12 (stereo not given),–,–,–,41,·,–
O=C(C[C@H]1CC[C@H]2[C@@H](COC[C@@H](O)CN2C(=O)c2cccnc2)O1)NC1Cc2ccccc2C1,·,·,–,·,–,·
COc1ccc(S(=O)(=O)Nc2cccc3c2O[C@@H](CN(C)C(=O)NC(C)C)[C@@H](C)CN([C@@H](C)CO)C3=O)cc1,·,·,–,·,–,·
CCCNC(=O)C1(C)CCCN(C(=O)c2ccccc2OC(F)(F)F)C1 (stereo not given),–,·,–,·,12,·
CC(=O)N1CC2(C1)[C@H](c1ccc(-c3cccc(F)c3)cc1)[C@@H](CO)N2CC1CCCC1,·,·,·,·,–,·
